Bioassay records deposited in PubChem BioAssay by National Center for Advancing Translational Sciences (NCATS).
ATXN2 expr inh: Primary qHTS for Inhibitors of ATXN expression; Potency, µM (titrated, usually from 57 µM), inactives show at the highest dose activity change, negative = inhibition, actives largely listed as inhibitors; 360,000 tested, 0.72% active; HEK-293 ATXN2-luciferase reporter, luminescence, 24 h; further: on the % scale 0 is the no-effect control and ±100 the full control effect; nearly all actives have a fitted effect of over 55% in size
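qHTS (up to 57 uM final) was run with 24 h compound exposure of reporter cells at 37 °C. Each well was multiplexed: SteadyGlo luminescence measured ATXN2-luciferase expression after a fluorogenic Gly-Phe-AFC viability readout (25 uM final).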
HT1080 IDH1KD tx: qHTS for induction of synthetic lethality in tumor cells producing 2HG: qHTS for the HT-1080-IDH1KD cell line | HT-1080 IDH1 knockdown viability, ATP luminescence, 48 h | Potency, µM (series often up to 46.1 µM), for inactives: top-dose activity, negative = toxicity, actives largely listed as cytotoxic | 360,000 tested, 2% active | AID 686971, 2013;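 further: 0% = DMSO wells and -100% = cell-free medium wells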
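Viability of IDH1-knockdown HT-1080 fibrosarcoma cells was assessed by CellTiter-Glo after 48 h at 37 °C with titrated compound; concentration-effect curves were classified by fit quality and response size.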
KB-3-1 cytotox: qHTS assay for MDR1-selective chemotherapeutics: Primary screen using the parental adenocarcinoma cell KB-3-1 | 400,000 tested, 1.4% active | KB-3-1 viability, CellTiter-Glo ATP luminescence, 72 h | Potency, µM (highest dose often 46.1 µM), hits mostly cytotoxic; further: on the % scale 0 is the no-effect control and ±100 the full control effect; nearly all actives have a fitted effect of over 60% in size
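Using CellTiter-Glo luminescence, growth of non-resistant KB-3-1 adenocarcinoma cells is assessed 72 h after pin-tool compound addition at 37 °C. Normalized responses across the concentration series yield fitted curves.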
HT1080NT lethal: qHTS for induction of synthetic lethality in tumor cells producing 2HG: qHTS for the HT-1080-NT fibrosarcoma cell line | 360,000 tested, 1.6% active | HT-1080-NT fibrosarcoma viability, CellTiter-Glo ATP luminescence, 48 h | Potency, µM (highest dose often 46.1 µM), for inactives: at the top dose activity, negative = less viability, most hits filed as cytotoxic;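 further: NT is the 2HG producing partner of a matched IDH1 knockdown line; 0% = DMSO-treated cells and -100% = media-only wells without cells; nearly all actives have a fitted effect of over 55% in size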
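Fibrosarcoma NT cells, 750 per well in 5% FBS RPMI, were exposed to compound for 48 hours. Viability: CellTiter-Glo luminescence.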
S2 tox: Viability Counterscreen for Primary qHTS for Inhibitors of ATXN expression; Potency, µM (doses to about 56.7 µM), hits mostly cytotoxic; 400,000 tested, 0.49% active; AID 651635, 2014; S2 cells (HEK-293 line with an ATXN2-luciferase reporter) viability, CellTiter-Fluor protease fluorescence, 24 h; further: nearly all actives have a fitted effect of over 40% in size
KB-V1 cytotox: qHTS assay for MDR1-selective chemotherapeutics: Primary screen using the drug-selected MDR subline cells KB-V1. KB-V1 MDR cells viability, CellTiter-Glo, 72 h. AID 1347076, 2019. 400,000 tested, 3.4% active. Potency, µM (highest dose often 46.1 µM), hits mostly cytotoxic; further: on the % scale 0 is the no-effect control and ±100 the full control effect; nearly all actives have a fitted effect of over 60% in size
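KB-V1 MDR subline cells in DMEM (phenol-red free, 10% FBS) exposed to compounds in qHTS concentration series for 72 h at 37 degrees C. Viability read by CellTiter-Glo luminescence; concentration-effect curves fitted after normalization and correction.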
An asterisk follows results filed as active; i = inactive; ? = inconclusive; nt = not tested or not shown; [ ] = dose if it differs, or a comment. An excerpt weighted towards active compounds, which were near 6.2% of everything screened. The call rests on the fitted dose curve; in most records, active means well fitted curve in the direction sought with a large enough effect; inconclusive means small, poorly fitted or top-dose-only effect, or another doubt; inactive means no such curve, though single readings can be large; an effect the other way counts as inactive or inconclusive. Potency means the concentration at half of the fitted maximal effect.

SMILES	ATXN2 expr inh	HT1080 IDH1KD tx	KB-3-1 cytotox	HT1080NT lethal	S2 tox	KB-V1 cytotox
CN(C)c1ccc(/C=C/c2cc3ccccc3cn2)cc1	nt	nt	1.46µM*	nt	nt	i
O=C(NCc1ccc(N2CCCC2=O)cc1)c1cccc(Cl)c1	-10.3%	-11.2%	i	0.2%	i	i
Oc1ccc(-c2nc(-c3ccccc3)c(-c3ccc(Br)cc3)[nH]2)cc1	?	nt	i	nt	?	i
COc1ccc(/C=N/Nc2nc(N3CCCCC3)nc(N3CCCCC3)n2)cc1[N+](=O)[O-]	-6.1%	-1.2%	i	-0.7%	i	i
CC(C)n1cnc(S(=O)(=O)N2CCCC(C(=O)NCc3ccccc3Cl)C2)c1 (stereo not given)	2.9%	nt	i	nt	i	i
CCN(CCCNC(=O)C1CCC(=O)N1Cc1ccccc1Cl)c1cccc(C)c1 (stereo not given)	-8.0%	-3.3%	i	-4.0%	i	6.51µM*
C/C(=N\NC(=O)C12CCC(C)(C(=O)O1)C2(C)C)c1ccccc1O (stereo not given)	28.2µM*	?	?	?	i	?
Cc1cc(C)c2nc(NNC(=O)c3ccc(S(=O)(=O)N4CCCC(C)C4)cc3)sc2c1 (stereo not given)	-34.9%	?	4.11µM*	?	i	i
CCN(Cc1ccccc1)C(c1cccc(C#N)c1)c1nnnn1C(C)(C)C (stereo not given)	-21.0%	?	i	-23.4%	i	13µM*
O=C(Nc1nc2c(s1)CCCC2)c1ccc(S(=O)(=O)N2CCCc3ccccc32)cc1	-24.1%	-23.4%	5.8µM*	-20.0%	i	2.59µM*
Cc1ccccc1-n1c(SCC(=O)c2c(N)n(C)c(=O)n(C)c2=O)nc2sc3c(c2c1=O)CCCC3	-20.3%	-22.4%	?	-3.0%	i	23.1µM*
CCCN1C(=O)/C(=C2\SC(N3CCCCC3)=NC2=O)c2ccccc21	52.8%	-29.1%	i	-16.6%	?	?
COC(=O)C1=CN(c2ccc(C)cc2)C(N)=C(C#N)C1c1ccc(OC)cc1 (stereo not given)	nt	?	23.1µM*	-28.2%	nt	23.1µM*
Cc1cc(N/N=C/c2cccc(Br)c2)nc2ccccc12	49.9%	-0.3%	i	-0.5%	i	20.6µM*
CC(=O)Nc1sc(N/N=C/c2ccccc2)nc1-c1ccc(C)cc1	13.5%	-0.2%	i	8.5%	i	i
CCN(CC)S(=O)(=O)c1cc(NC(=O)c2ccccc2OCc2c(C)noc2C)ccc1C	-11.4%	-10.4%	i	-6.7%	i	7.31µM*
CN(CC(=O)Nc1cccc(F)c1)C(=O)c1cc(-c2cccs2)nn1-c1ccccc1	-9.1%	-11.7%	i	-5.3%	i	?
CCOC(=O)C(=O)NCC(c1cccnc1)N1CCN(c2ccccc2)CC1 (stereo not given)	6.4%	nt	i	nt	i	i
Cc1nnsc1-c1onc(C)c1C(=O)Nc1cc(Cl)cc(Cl)c1	nt	?	i	?	?	16.4µM*
O=C(NCc1ccco1)c1cc(-c2ccccc2)nn1CC1CC(c2cccnc2)=NO1 (stereo not given)	2.1%	2.9%	i	2.2%	i	i
Cc1ccc(C(=O)N(Cc2cc3ccc(F)cc3nc2N2CCC(O)CC2)CC2CCCO2)cc1 (stereo not given)	nt	nt	nt	nt	i	nt
O=C1NC2CCCCC2C(=O)N1OS(=O)(=O)c1ccccc1 (stereo not given)	?	?	?	-2.4%	15.8µM*	i
Cc1ccc(/C=N/NC(=O)c2ccc3c(c2)OCCO3)s1	-8.5%	13µM*	20.6µM*	?	?	?
Cc1cccc(NC2=C/C(=N/S(=O)(=O)c3cccs3)c3ccccc3C2=O)c1	?	3.26µM*	?	4.61µM*	?	?
O=C(c1cccc(S(=O)(=O)N2CCCCC2)c1)N1CCCCC1	5.2%	5.5%	i	5.0%	i	14.6µM*
SMILES	ATXN2 expr inh	HT1080 IDH1KD tx	KB-3-1 cytotox	HT1080NT lethal	S2 tox	KB-V1 cytotox
CCOc1ccccc1NC(=O)c1cc(C(=O)c2cc(OC)ccc2O)coc1=N	3.0%	0.9%	i	-2.5%	i	11.6µM*
Nc1ncnc2c1ncn2C1C=C(CO)C(O)C1O (stereo not given)	?	?	8.2µM*	?	?	?
CN1CCN(C2Cc3cc(Cl)ccc3Sc3cc(F)ccc32)CC1 (stereo not given)	?	?	18.4µM*	?	?	18.4µM*
COC(=O)c1c(NC(=O)CN2CCC3(O)CCCCC3C2c2ccc(F)cc2)sc(C)c1C (stereo not given)	3.4%	-8.0%	i	-3.9%	i	16.4µM*
CCc1ccc(C2CC(=O)c3c([nH]c(C(=O)OC4CCC(C)CC4)c3C)C2)cc1 (stereo not given)	-3.4%	nt	i	nt	i	i
COc1cccc(CNC(=O)CCCn2ncn3c(cc4occc43)c2=O)c1OC	11.6%	nt	i	nt	i	i
CSc1cccc(NC(=O)c2cccc(N3CCCS3(=O)=O)c2)c1	10.9%	nt	i	nt	i	i
Oc1cc(-c2ccncc2)cc2cccnc12	3.55µM*	nt	10.3µM*	nt	i	?
CCOC(=O)C1CCCN(S(=O)(=O)c2cc(OCC(=O)NC3CCCCC3)c(C)cc2Cl)C1 (stereo not given)	-21.9%	-8.9%	i	-2.7%	i	16.4µM*
O=C(c1ccc2c(c1)N(Cc1ccc(Cl)cc1)C(=O)c1ccccc1S2=O)N1CCN(c2ccccc2F)CC1 (stereo not given)	-14.9%	nt	i	nt	i	i
CC1(C)Cc2ccccc2-c2nnc(SCC(=O)N3CCN(c4ccccc4)CC3)n21	?	?	11.6µM*	-30.0%	i	2.31µM*
O=C(O)c1ccccc1C(=O)NCc1ccc(F)cc1	-3.0%	9.9%	i	1.3%	i	i
O=C(Nc1ccc(F)cc1)Nc1cc(OCC(F)(F)F)cc(OCC(F)(F)F)c1	11.2µM*	8.2µM*	6.51µM*	7.31µM*	?	?
O=C(NCC1CCCO1)c1ccc([N+](=O)[O-])o1 (stereo not given)	0.0%	-28.3%	20.6µM*	?	?	?
CCOc1ccc(NC(=O)N2CCN(c3nnc(C)c4c(C)n(-c5ccccc5)nc34)CC2)cc1	-2.8%	nt	i	nt	i	i
COc1cc(N=Nc2cccc(S(N)(=O)=O)c2)c2ccccc2c1N	25.0%	14.6µM*	23.1µM*	20.6µM*	nt	i
Cc1cc(C(=O)N/N=C/c2ccc(-c3ccc([N+](=O)[O-])cc3Cl)o2)n[nH]1	-16.3%	1.2%	i	-2.1%	i	i
Cc1onc(-c2ccccc2Cl)c1C(=O)Nc1sc2c(c1C#N)CCC2	nt	-20.6%	i	-15.8%	nt	?
